# Assay results from PubChem BioAssay (NCATS).
# Several values for one entry are separate records, joined by “and”; a condition that tells them apart may be missing. Equal values may be shown once. Results filed as inconclusive are left out. Values without a mark were called inactive. Activity calls are given as the source filed them. Calls follow the shape of the dose curve; as a rule, active = well fitted curve in the direction sought with a large enough effect; inconclusive = small, poorly fitted or top-dose-only effect, or another doubt; inactive = no such curve, though single readings can be large; an effect the other way counts as inactive or inconclusive.
# Legend:
# [1] = Viability qHTS for spleen associated tyrosine kinase inhibitor (SYKi) naive MV4-11 cells (AID 1963823); also: nearly all actives have a fitted effect of over 40% in size
# Summary of the method: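 Cells: MV4-11, SYK inhibitor naive, 500 per well. Treatment: library compounds, 72 hr, 37 C, 5% CO2. Read-out: CellTiter-Glo luminescence after 10 min RT.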
# [2] = Viability qHTS for spleen associated tyrosine kinase inhibitor (SYKi) drug resistant MV4-11 cells (AID 1963824); also: nearly all actives have a fitted effect of over 35% in size
# Summary of the method: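 SYK-inhibitor-resistant MV4-11 AML cells were seeded at 500 per well onto compound and cultured 72 hours (37 °C, 5% CO2). CellTiter-Glo was then added, and after 10 min at room temperature, luminescence gave viability.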
# [3] = Cellular viability qHTS for adrenocortical cancer (ACC) cell line SW-13 (AID 1963989); conditions: SW-13 ACC cells viability, CellTiter-Glo, 48 h; activity (max response): hits give low values; also: nearly all actives have a fitted effect of over 65% in size;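 as to activity (max response): cells grown in serum-free medium with ITS supplement; % is scaled to controls: 0 for no effect and ±100 for the full control effect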
# Summary of the method: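 Viability was read as CellTiter-Glo luminescence after 48 h compound treatment (up to 46 uM final) of SW-13 cells grown serum-free; titration curves were fit with a four-parameter logistic model to give IC50 and efficacy.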
# [4] = Cellular viability qHTS for adrenocortical cancer (ACC) cell line NCI-H295R (AID 1963990); also: nearly all actives have a fitted effect of over 60% in size
# Summary of the method: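 CellTiter-Glo ATP luminescence, read 48 h after compound addition, measured viability of NCI-H295R adrenocortical cells grown serum-free with ITS. Final concentrations spanned up to 46 uM. Data normalized to DMSO and doxorubicin, fitted for IC50 and maximal response.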
# Potency is read from the fitted curve at half-maximal effect.
SMILES,Potency [1],Potency [2],Potency [3],Potency [4],activity (max response) [3]
NC(=O)c1ccccc1Nc1ccnc(Nc2cccc(O)c2)n1,372 nM (active),326 nM (active),17800 nM (active),12600 nM (active),–
Cc1ccc(S(=O)(=O)Nc2cc(-c3ccc(C#N)s3)ccc2C)cc1,29.5 nM (active),33.2 nM (active),44.7 nM (active),31.6 nM (active),–
COc1cc(N2CCN(C)CC2)ccc1Nc1ncc2c(n1)N(C)c1ccccc1C(=O)N2C,934 nM (active),1860 nM (active),15800 nM (active),14100 nM (active),–
CC(=O)Nc1ccc(OCCOCCOc2ccc(NC(C)=O)cc2)cc1,inactive,inactive,–,inactive,-7.42%
Cc1[nH]c2ccccc2c1CCNCc1ccc(/C=C/C(=O)NO)cc1,29.5 nM (active),26.3 nM (active),251 nM (active),112 nM (active),–
C[N+](C)(C)CC[N+]1(C)Cc2c(Cl)c(Cl)c(Cl)c(Cl)c2C1,inactive,inactive,–,inactive,6.09%
CCN1CCCC(OC(=O)C(c2ccccc2)c2ccccc2)C1 (stereo unspecified),inactive,inactive,–,inactive,-12.5%
CCN(CC)CCOC(=O)C1(c2ccccc2)CCCC1,inactive,inactive,–,inactive,8.5%
CC(C)(O)[C@H]1CC[C@@](C)([C@H]2[C@@H](O)C[C@@]3(C)[C@@H]4C[C@H](O[C@@H]5O[C@H](CO)[C@@H](O)[C@H](O)[C@H]5O)[C@H]5C(C)(C)[C@@H](O[C@@H]6OC[C@@H](O)[C@H](O)[C@H]6O)CC[C@@]56C[C@@]46CC[C@]23C)O1,inactive,inactive,–,inactive,1.01%
O=C(O)c1cc(O)c(O)c(O)c1,inactive,13300 nM (active),–,inactive,-1.2%
C[C@H]1COCCN1c1cc(C2(S(=O)(=O)C3CC3)CC2)nc(-c2ccc(NC(=S)NCCO)cc2)n1,18.4 nM (active),73.1 nM (active),316 nM (active),1120 nM (active),–
CC(C)(C)C1CCC(CC2=C(O)c3ccccc3C(=O)C2=O)CC1 (stereo unspecified),inactive,inactive,–,inactive,12.3%
CC[C@@H](C)Nc1cc(C(=O)NC2CC3CC[C@@H](C2)N3c2ccc(C(=O)C3CC3)cn2)c(C)cc1C(N)=O (stereo partly specified),13 nM (active),25.9 nM (active),178 nM (active),355 nM (active),–
NS(=O)(=O)c1cc2c(cc1Cl)NC(CC1CCCC1)NS2(=O)=O (stereo unspecified),inactive,inactive,–,inactive,10.5%
CC[C@]12CCCN3CCc4c(n(c5ccccc45)[C@@](O)(C(=O)OC)C1)[C@@H]32,inactive,inactive,–,inactive,1.04%
C/C=C/c1ccc(OC)cc1,inactive,inactive,–,inactive,7.49%
CN1CCN(Cc2ccc(Nc3ncc(Cl)c(Nc4ccccc4S(=O)(=O)N(C)C)n3)cc2)CC1,6 nM (active),9.6 nM (active),750 nM (active),237 nM (active),–
CC(C)=CCC/C(C)=C/CO,inactive,inactive,–,inactive,10%
CC(=O)OCC(=O)[C@@]1(O)CC[C@H]2[C@@H]3CCC4=CC(=O)CC[C@]4(C)[C@H]3C(=O)C[C@@]21C,inactive,inactive,–,inactive,-12.6% and -6.75%
COc1cc(C(=S)N2CCOCC2)ccc1O,inactive,inactive,–,inactive,-19.3%
CC1(C(=O)O)CCC2(C)CCC3(C)C(=CC(=O)C4C5(C)CCC(OC6OC(C(=O)O)C(O)C(O)C6OC6OC(C(=O)O)C(O)C(O)C6O)C(C)(C)C5CCC43C)C2C1 (stereo unspecified),inactive,inactive,–,inactive,1.77%
C/C(=N/NC(=O)c1ccncc1)C(=O)O,inactive,inactive,–,inactive,7.83%
Cc1cc(OCCCc2c3n(c4c(-c5c(C)nn(C)c5C)c(Cl)ccc24)[C@H](C)CN(c2cn(C)c4ccc(C(=O)O)cc24)C3=O)cc(C)c1Cl,742 nM (active),662 nM (active),2000 nM (active),2000 nM (active),–
C[C@@H](O)[C@@H](C)Oc1nc(Nc2ccc(S(=N)(=O)C3CC3)cc2)ncc1C(F)(F)F (stereo partly specified),3320 nM (active),11800 nM (active),–,inactive,4.29%
